Hit rate of the full screen: of about 310,000 compounds, about 14,000 (4.5%) showed an effect of 50% or more. Effects have a minus sign here. The sample as a whole holds a higher share of strong results than the screen did.
target: human ether-à-go-go-related gene (hERG) potassium channel (human, UniProt Q12809); assay: primary screen, population patch clamp on CHO cells stably expressing hERG; higher = less effect of the substance
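Further: peak tail current of the secondary pulse compared with the same well before compound.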

human ether-à-go-go-related gene (hERG) potassium channel, sequence (Q12809 whole entry, looked up): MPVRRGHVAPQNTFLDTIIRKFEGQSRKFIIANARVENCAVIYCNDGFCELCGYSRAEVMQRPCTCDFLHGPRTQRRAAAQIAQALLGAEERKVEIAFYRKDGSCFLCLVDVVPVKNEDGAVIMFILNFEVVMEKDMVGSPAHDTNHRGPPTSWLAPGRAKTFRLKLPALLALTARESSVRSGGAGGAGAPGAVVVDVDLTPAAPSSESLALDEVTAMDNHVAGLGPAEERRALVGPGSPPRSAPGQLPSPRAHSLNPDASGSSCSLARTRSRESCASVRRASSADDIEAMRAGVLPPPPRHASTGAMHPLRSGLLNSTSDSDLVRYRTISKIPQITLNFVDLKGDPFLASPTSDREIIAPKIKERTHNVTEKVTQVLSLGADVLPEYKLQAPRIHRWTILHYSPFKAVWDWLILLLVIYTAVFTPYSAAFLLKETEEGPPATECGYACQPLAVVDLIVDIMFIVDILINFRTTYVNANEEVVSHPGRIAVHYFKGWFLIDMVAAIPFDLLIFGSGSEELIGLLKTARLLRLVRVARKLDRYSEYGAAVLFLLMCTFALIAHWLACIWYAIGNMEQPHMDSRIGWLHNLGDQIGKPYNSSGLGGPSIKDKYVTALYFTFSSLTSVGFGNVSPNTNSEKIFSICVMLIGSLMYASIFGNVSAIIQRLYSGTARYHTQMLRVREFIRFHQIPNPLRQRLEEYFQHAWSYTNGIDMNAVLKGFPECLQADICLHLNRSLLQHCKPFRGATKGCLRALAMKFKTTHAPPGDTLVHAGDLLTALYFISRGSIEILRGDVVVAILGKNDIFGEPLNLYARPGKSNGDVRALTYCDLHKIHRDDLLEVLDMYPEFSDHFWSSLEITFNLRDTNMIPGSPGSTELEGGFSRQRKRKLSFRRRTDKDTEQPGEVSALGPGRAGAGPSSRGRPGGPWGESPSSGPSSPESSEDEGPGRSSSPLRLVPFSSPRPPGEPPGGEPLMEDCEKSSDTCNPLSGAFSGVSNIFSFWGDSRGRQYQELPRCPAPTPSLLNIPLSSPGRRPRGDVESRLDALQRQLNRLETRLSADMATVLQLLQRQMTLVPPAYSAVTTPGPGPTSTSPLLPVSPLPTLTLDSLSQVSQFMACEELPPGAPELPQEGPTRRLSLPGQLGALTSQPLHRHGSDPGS

SMILES | hERG current change (%, negative = inhibition) at 10uM
CCCCN(C)C(=O)c1oc2ccc(S(=O)(=O)N3CCCCCC3)cc2c1C | -15.9%
FC(F)(F)c1ccc(CNCCc2ccc3c(c2)OCO3)cc1.O=C(O)C(=O)O | -60.3%
Cc1ccc(CN2CCN(Cc3cc(=O)c4ccccc4[nH]3)CC2CCO)o1 (stereo not shown) | -30.8%
COc1cccc(CCN2C(=O)C(=O)N([C@@H](CNCc3ccccc3)Cc3ccccc3F)C[C@@H]2C(C)(C)C)c1 | -48.5%
O=C(NCC1CCCO1)c1cc(-c2ccncc2)nc2ccc(S(=O)(=O)N3CCOCC3)cc12 (stereo not shown) | -24.5%
CS(=O)(=O)Nc1ccc(C(=O)Nc2ccccc2C(=O)NCc2ccco2)cc1 | -69.2%
CC(=O)c1ccc(N2CCN(CC3CCCCC3)CC2)cc1 | -24%
CCSc1nnc(-c2cccs2)o1 | 10.1%
CN(Cc1ccccn1)C(=O)CC1C(=O)NCCN1Cc1ccc(F)cc1Cl (stereo not shown) | 16.4%
Cc1ccc(N/C=C(\C#N)S(=O)(=O)c2ccccc2)cc1 | 14.3%
CCCC1(CCC)C(=O)NC(=NCCc2ccc(OC)c(OC)c2)NC1=O | 13.4%
CCC(=O)c1ccc(N2CCCCC2)c(F)c1 | 8.26%
COc1cc(OC)cc(-c2nnc(SCC(=O)N3CCOCC3)o2)c1 | 9.82%
O=[N+]([O-])c1ccc(Nc2ccccn2)c([N+](=O)[O-])c1 | -4.46%
CCC(=O)Nc1ccc(NC(=O)CSc2nnc(-c3ccco3)n2CC)cc1 | 8.22%
CCN(CC)S(=O)(=O)c1ccc(N2CCOCC2)c(NC(=S)NC(=O)c2ccco2)c1 | -66.5%
Cn1c(=O)c2c(nc(CN3CCC(C(N)=O)CC3)n2CCc2ccccc2)n(C)c1=O | 4.44%
CCCCn1c(SCC(=O)NNC(=O)c2ccco2)nnc1-c1ccco1 | 4%
COc1ccc(CCN(C)C2CCCN(C(=O)Cn3cnnn3)C2)cc1OC (stereo not shown) | 10.2%
N/C(Cc1nc(-c2ccc(F)cc2)cs1)=N\O | 13.7%
CC(=O)Nc1cc2c(cc1C(=O)c1ccc(C)cc1)OCCO2 | 5.77%
COc1ccc(CNc2ccc3c(c2)nc(C)n3C)cc1OC | -17.1%

SMILES | hERG current change (%, negative = inhibition) at 10uM
COC(=O)Cc1ccc(NC(=S)N2CCN(CCO)CC2)cc1 | 3.63%
COc1cccc(C2=NNC(=NCc3ccccc3)SC2)c1 | -42.6%
CCC(C)CN1CCC(CO)(Cc2ccccc2Cl)CC1 (stereo not shown) | -30%
Cc1csc2nc(O)c(C(=O)NCCCc3ccccc3)c(=O)n12 | -20%
O=C(Nc1cccnc1)/C(N=Nc1cccnc1)=C(\O)c1ccccc1 | -53%
CCOC(=O)c1cnc2c(OC)cccc2c1N1CCN(c2ccc(OC)cc2)CC1 | -47.1%
O=C1CC(=O)N(c2ccccc2)C(=O)N1c1ccccc1 | 2.76%
Cc1cc(N2CCC(C(=O)N3CCN(c4cccc(C)c4C)CC3)CC2)n2ncnc2n1 | -68.7%
O=C(NCCC1=CCCCC1)C1CCCN(S(=O)(=O)c2ccccc2)C1 (stereo not shown) | 6.97%
Cc1ccc(/C=C2\Oc3c(ccc(O)c3CN3CCN(C)CC3)C2=O)cc1 | -15%
COc1cccc(CC2(CO)CCCN(Cc3ccc(OC)c(C)c3OC)C2)c1 (stereo not shown) | -77.6%
CCOC(=O)N1CCN(c2ccc(C(=O)c3ccccc3)cc2F)CC1 | -50.8%
CCOC(=O)C1(CCOC)CCN(Cc2ccc3nonc3c2)CC1 | -10.5%
CCCCNC(=O)c1cccc(S(=O)(=O)N2CC3(C)CC2CC(C)(C)C3)c1 (stereo not shown) | -26.7%
Cc1ccc(CNC(=O)Cn2cccc2C(=O)c2ccccc2)cc1 | 1.89%
Cn1c(-c2ccccc2)cnc1NCc1cccc([N+](=O)[O-])c1 | -72%
COc1ccc(/C=N/NC(=O)c2ccn[nH]2)cc1CN1CCOCC1 | -14.8%
O=C(Nc1cccc2oc(=O)ccc12)c1ccc([N+](=O)[O-])cc1[N+](=O)[O-] | -59.9%
O=C(NCCCN1CCN(c2ccccc2F)CC1)Nc1ccc(F)cc1 | -66.3%
CCn1c(SCC(=O)Nc2cccc(NC(C)=O)c2)nnc1-c1ccco1 | 14.8%
CN1CCN(C(=O)c2sc(=S)n(-c3ccccc3)c2N)CC1 | -10.2%
CCOc1ccc(CNC(=O)CCC(=O)N2Cc3ccccc3Oc3ncccc32)cc1 | -51.1%

SMILES | hERG current change (%, negative = inhibition) at 10uM
O=C(NNc1cccc([N+](=O)[O-])c1)/C(=C\c1cccnc1)NC(=O)c1ccccc1 | -30.6%
COc1ccc(OCC(=O)N2CCN(C(=O)c3cccc(F)c3)CC2)cc1 | -7.41%
C#CC[N+](C)(C)CCCCCCCC.[Br-] | -15.9%
O=c1[nH]c(O)c(N=Nc2cccc(S(=O)(=O)N3CCOCC3)c2)c(=O)[nH]1 | -73.7%
O=C(N1CCCCCC1)n1c(Cc2ccccc2)nc2ccccc21 | -30.5%
CCN1/C(=C2\C(=O)N(c3ccccc3)N=C2C)C=Cc2cc(C)ccc21 | -40%
O=C(CSc1nnc(-c2cccnc2)n1Cc1ccco1)N1c2ccccc2Sc2ccccc21 | -33.7%
Cc1occc1C(=O)Nc1ccc(Br)cc1F | 2.03%
CN(C)CCCN(C(=O)COc1ccccc1)c1nc2cc3c(cc2s1)OCO3.Cl | -65.4%
CCCC(=O)Nc1sc2c(c1C#N)CCCCC2 | -50.6%
COc1ccccc1N1CCN(C(c2ccc(C)cc2)c2nnnn2C(C)C)CC1 (stereo not shown) | -5.61%
Cc1c(N/C(=N/S(=O)(=O)c2ccc(Cl)cc2)c2ccccc2)c(=O)n(-c2ccccc2)n1C | -20.6%
COc1ccc(C(c2sc3nc(C)nn3c2O)N2CCN(Cc3ccccc3)CC2)cc1OC (stereo not shown) | -18.3%
CCOC(=O)N1CCC(N2CCN(c3cc(C)ccc3C)CC2)CC1 | -51.2%
Cc1ccc(-c2cccc(CN3CCN(C(C)C)C(CCO)C3)c2)o1 (stereo not shown) | 13.4%
COc1ccccc1NS(=O)(=O)c1cccc(N=C2N=C(N)c3ccccc32)c1 | 11.7%
Cc1ccc(C)c(S(=O)(=O)N2CCCC2CNC(=O)c2ccc([N+](=O)[O-])cc2)c1 (stereo not shown) | -81.8%
Cc1ccc(S(=O)(=O)NC2=NCN(CCN3CCOCC3)CN2)cc1 | 8.55%
CCN(CC(=O)Nc1c(F)cccc1F)C(=O)C1CCN(C(=O)c2ccc(F)cc2)CC1 | 4.59%
Cc1nn(C)cc1C(=O)NNC(=S)Nc1ccc(Cl)cc1 | 12.6%
O=C(N/C(=C/C=C\c1ccccc1)C(=O)N1CCOCC1)c1ccc(Br)cc1 | -64.1%
CC1(C)Cc2c(C#N)c(NCc3ccco3)nc(-c3ccco3)c2CO1 | -8.94%

SMILES | hERG current change (%, negative = inhibition) at 10uM
COc1ccc2c(CCNC(=O)c3ccco3)c[nH]c2c1 | -1.53%
CN(CC(O)COc1ccc(S(=O)(=O)N2CCOCC2)cc1)C1CCCCC1 (stereo not shown) | -6.74%
COc1ccc(CC(=O)NCC2CCCN(Cc3ccc(F)cc3F)C2)cc1 (stereo not shown) | -17.5%
COc1ccc(/C=N/NC(=O)CCn2c3ccccc3c3ccccc32)cc1O | 5.18%
CCN(CC)CC(=O)Nc1ccc(Cl)cc1C(=O)c1ccccc1 | -21.2%
O=S(=O)(c1ccccc1)N1CCN(c2nc(-c3cccs3)nc3ccccc23)CC1 | 9.84%
Cn1ncc(Cl)c1C(=O)Nc1cc(C(F)(F)F)ccc1F | 29.5%
CC(C)c1ccc(C(=O)N2CCN(c3cnn(C)c(=O)c3Cl)CC2)cc1 | -64.4%
CCOC(=O)c1c(NC(=O)COC(=O)Cc2ccccc2[N+](=O)[O-])sc(C(=O)N(C)C)c1C | -68.9%
Cc1ccc(C2CC(=O)N3CN(c4ccc(Br)cc4)CSC3=C2C#N)o1 (stereo not shown) | 11.1%
COCCN1Cc2cc3cc(C)ccc3nc2SC1=Nc1ccc(OC)cc1 | 7.73%
COc1ccccc1CN1C[C@@H]2C[C@@H](c3ccccc3C)N3CCC[C@@]23C1=O | 17.4%
Cc1ccc(-n2ncc3c2CCCC3NC(=O)CCc2cnn(C)c2)cc1C (stereo not shown) | 7.27%
OCCC1CN(Cc2nc3c(s2)CCCC3)CCN1CCc1ccccc1 (stereo not shown) | -61.4%
O=C(N/N=C/c1cc([N+](=O)[O-])ccc1O)C1C2CCCCC21 (stereo not shown) | 3.28%
CCOc1ccccc1N1CCN(CC(O)COCc2cccs2)CC1 (stereo not shown) | -32.1%
Cc1ccccc1NC(=O)c1ccc(Cl)c(NC(=O)c2ccncc2)c1 | -32.1%
CCN1CCN(c2cc(C)c3cc(NC(=O)c4ccc(OC)c(OC)c4)ccc3n2)CC1 | -46%
O=[N+]([O-])c1cc(Cl)ccc1N1CCCC1 | 5.05%
Cc1c(NC(=O)COC(=O)CSc2ccc(C(N)=O)cc2[N+](=O)[O-])c(=O)n(-c2ccccc2)n1C | 23.1%
CN(C)S(=O)(=O)c1cccc(NC(=O)COC(=O)c2cn(-c3ccccc3)nc2-c2ccccc2)c1 | 12.3%
CC(C)n1nc(C(=O)N2CCN(S(=O)(=O)c3cccs3)CC2)c2ccccc2c1=O | -28.7%
